Experimental data as given in paper PMC5540273 (PLoS ONE, 2017).

Experiments:
Details in all cases: concentration: 1 μM, replicates: in singlicate; n = 1
[1] = system: T1, RSK2(Kin.Dom.1-N-terminal)
T1 construct: gene RPS6KA3

[2] = system: T2, RSK2(Kin.Dom.2-C-terminal)
T2 construct: gene RPS6KA3

[3] = system: T3, RSK3(Kin.Dom.1-N-terminal)
T3 construct: gene RPS6KA2

[4] = system: T4, RSK3(Kin.Dom.2-C-terminal)
T4 construct: gene RPS6KA2

[5] = system: T5, RSK4(Kin.Dom.1-N-terminal)
T5 construct: gene RPS6KA6

[6] = system: T6, RSK4(Kin.Dom.2-C-terminal)
T6 construct: gene RPS6KA6

S6K1 = system: S6K1
SBK1 = system: SBK1
SGK2 = system: SGK2
SGK3 = system: SGK3
SGK = system: SGK
SIK2 = system: SIK2
SIK = system: SIK
SLK = system: SLK
SNARK = system: T7, SNARK
T7 construct: gene NUAK2

SNRK = system: SNRK
SRC = system: SRC
SRMS = system: SRMS
SRPK1 = system: SRPK1
SRPK2 = system: SRPK2
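Also: KINOMEscan kinase panel screen.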

Compound: O=C(NCCNc1ccnc(Nc2ccc(F)cc2)n1)c1cc2ccccc2s1 [GSK1379874]
- %Inh [1]: 0%
- %Inh [2]: 0%
- %Inh [3]: 0%
- %Inh [4]: 0%
- %Inh [5]: 0%
- %Inh [6]: 1%
- %Inh (S6K1): 0%
- %Inh (SBK1): 0%
- %Inh (SGK2): 0%
- %Inh (SGK3): 0%
- %Inh (SGK): 0%
- %Inh (SIK2): 0%
- %Inh (SIK): 0%
- %Inh (SLK): 17%
- %Inh (SNARK): 0%
- %Inh (SNRK): 0%
- %Inh (SRC): 0%
- %Inh (SRMS): 0%
- %Inh (SRPK1): 3%
- %Inh (SRPK2): 19%

Compound: O=c1cc(N2CCOCC2)nc2n(Cc3cccc(F)c3)ccn12 [GSK2297430]
- %Inh [1]: 0%
- %Inh [2]: 0%
- %Inh [3]: 14%
- %Inh [4]: 0%
- %Inh [5]: 0%
- %Inh [6]: 6%
- %Inh (S6K1): 0%
- %Inh (SBK1): 6%
- %Inh (SGK2): 0%
- %Inh (SGK3): 0%
- %Inh (SGK): 0%
- %Inh (SIK2): 2%
- %Inh (SIK): 4%
- %Inh (SLK): 18%
- %Inh (SNARK): 0%
- %Inh (SNRK): 0%
- %Inh (SRC): 12%
- %Inh (SRMS): 0%
- %Inh (SRPK1): 23%
- %Inh (SRPK2): 0%

Compound: O=c1cc(N2CCOCC2)nc2n(Cc3cccc(C(F)(F)F)c3)ccn12 [GSK2297543]
- %Inh [1]: 16%
- %Inh [2]: 6%
- %Inh [3]: 0%
- %Inh [4]: 6%
- %Inh [5]: 0%
- %Inh [6]: 13%
- %Inh (S6K1): 0%
- %Inh (SBK1): 37%
- %Inh (SGK2): 0%
- %Inh (SGK3): 5%
- %Inh (SGK): 0%
- %Inh (SIK2): 0%
- %Inh (SIK): 0%
- %Inh (SLK): 18%
- %Inh (SNARK): 0%
- %Inh (SNRK): 0%
- %Inh (SRC): 0%
- %Inh (SRMS): 0%
- %Inh (SRPK1): 24%
- %Inh (SRPK2): 0%

Compound: Cn1cc(-c2ccc3c(c2)CCN3C(=O)Cc2ccccc2Cl)c2c(N)ncnc21 [GSK2608885]
- %Inh [1]: 0%
- %Inh [2]: 23%
- %Inh [3]: 87%
- %Inh [4]: 12%
- %Inh [5]: 0%
- %Inh [6]: 18%
- %Inh (S6K1): 14%
- %Inh (SBK1): 25%
- %Inh (SGK2): 0%
- %Inh (SGK3): 3%
- %Inh (SGK): 0%
- %Inh (SIK2): 52%
- %Inh (SIK): 96.4%
- %Inh (SLK): 99.2%
- %Inh (SNARK): 89%
- %Inh (SNRK): 0%
- %Inh (SRC): 99.1%
- %Inh (SRMS): 98.4%
- %Inh (SRPK1): 56%
- %Inh (SRPK2): 0%

Compound: O=C(Nc1cccc(-c2nn3ncccc3c2-c2ccnc(Nc3cccc(C(F)(F)F)c3)n2)c1)c1c(F)cccc1F [GSK299495]
- %Inh [1]: 22%
- %Inh [2]: 0%
- %Inh [3]: 31%
- %Inh [4]: 5%
- %Inh [5]: 0%
- %Inh [6]: 0%
- %Inh (S6K1): 0%
- %Inh (SBK1): 11%
- %Inh (SGK2): 2%
- %Inh (SGK3): 0%
- %Inh (SGK): 1%
- %Inh (SIK2): 0%
- %Inh (SIK): 0%
- %Inh (SLK): 81%
- %Inh (SNARK): 0%
- %Inh (SNRK): 0%
- %Inh (SRC): 56%
- %Inh (SRMS): 21%
- %Inh (SRPK1): 0%
- %Inh (SRPK2): 16%

Compound: Cc1ccc(NC(=O)c2ccnc(N3CCN(C)CC3)c2)cc1-c1ccc(C(=O)NCC2CC2)cc1 [GW775604]
- %Inh [1]: 0%
- %Inh [2]: 0%
- %Inh [3]: 0%
- %Inh [4]: 15%
- %Inh [5]: 0%
- %Inh [6]: 7%
- %Inh (S6K1): 9%
- %Inh (SBK1): 0%
- %Inh (SGK2): 0%
- %Inh (SGK3): 0%
- %Inh (SGK): 0%
- %Inh (SIK2): 21%
- %Inh (SIK): 0%
- %Inh (SLK): 0%
- %Inh (SNARK): 0%
- %Inh (SNRK): 0%
- %Inh (SRC): 0%
- %Inh (SRMS): 3%
- %Inh (SRPK1): 0%
- %Inh (SRPK2): 0%

Compound: Cc1cn2c(=O)cc(N3CCOCC3)nc2n1Cc1cccc(Cl)c1Cl [GSK2334006]
- %Inh [1]: 12%
- %Inh [2]: 25%
- %Inh [3]: 16%
- %Inh [4]: 0%
- %Inh [5]: 15%
- %Inh [6]: 13%
- %Inh (S6K1): 3%
- %Inh (SBK1): 0%
- %Inh (SGK2): 0%
- %Inh (SGK3): 0%
- %Inh (SGK): 0%
- %Inh (SIK2): 3%
- %Inh (SIK): 4%
- %Inh (SLK): 32%
- %Inh (SNARK): 0%
- %Inh (SNRK): 1%
- %Inh (SRC): 42%
- %Inh (SRMS): 0%
- %Inh (SRPK1): 21%
- %Inh (SRPK2): 0%

Compound: O=C1Cc2cc(Nc3nc(NCc4cccc(S(=O)(=O)C(F)(F)F)c4)ncc3C(F)(F)F)ccc2N1
- %Inh [1]: 37%
- %Inh [2]: 15%
- %Inh [3]: 8%
- %Inh [4]: 0%
- %Inh [5]: 35%
- %Inh [6]: 0%
- %Inh (S6K1): 0%
- %Inh (SBK1): 0%
- %Inh (SGK2): 2%
- %Inh (SGK3): 33%
- %Inh (SGK): 10%
- %Inh (SIK2): 0%
- %Inh (SIK): 6%
- %Inh (SLK): 0%
- %Inh (SNARK): 0%
- %Inh (SNRK): 0%
- %Inh (SRC): 0%
- %Inh (SRMS): 0%
- %Inh (SRPK1): 0%
- %Inh (SRPK2): 6%

Compound: Cc1nnc(-c2ccc3ncc(-c4ccc(S(C)=O)cc4)n3c2)o1 (centres unmarked)
- %Inh [1]: 7%
- %Inh [2]: 4%
- %Inh [3]: 0%
- %Inh [4]: 31%
- %Inh [5]: 0%
- %Inh [6]: 19%
- %Inh (S6K1): 0%
- %Inh (SBK1): 0%
- %Inh (SGK2): 13%
- %Inh (SGK3): 0%
- %Inh (SGK): 0%
- %Inh (SIK2): 0%
- %Inh (SIK): 9%
- %Inh (SLK): 14%
- %Inh (SNARK): 0%
- %Inh (SNRK): 2%
- %Inh (SRC): 0%
- %Inh (SRMS): 0%
- %Inh (SRPK1): 0%
- %Inh (SRPK2): 0%

Compound: Cc1cccc(Cn2ccn3c(=O)cc(N4CCOCC4)nc23)c1 [GSK2297542]
- %Inh [1]: 11%
- %Inh [2]: 33%
- %Inh [3]: 19%
- %Inh [4]: 44%
- %Inh [5]: 0%
- %Inh [6]: 42%
- %Inh (S6K1): 6%
- %Inh (SBK1): 26%
- %Inh (SGK2): 1%
- %Inh (SGK3): 0%
- %Inh (SGK): 0%
- %Inh (SIK2): 0%
- %Inh (SIK): 3%
- %Inh (SLK): 22%
- %Inh (SNARK): 3%
- %Inh (SNRK): 0%
- %Inh (SRC): 24%
- %Inh (SRMS): 11%
- %Inh (SRPK1): 11%
- %Inh (SRPK2): 0%
